Experimental data published in PubChem BioAssay (NCI).
Where “and” joins values, the source holds several entries; their conditions need not be identical. Equal entries are not always repeated. Compounds without any hit were thinned out: in the full panel of roughly 83,000, 20% have a hit.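 Cell lines were cultured in 96-well plates, exposed to a single compound concentration, and assessed for percent growth 48 hours later.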 Unmarked numbers belong to inactive results. Calls of active or inactive are those of the source. The calls were made as follows: active = growth percent below 10; inactive = the rest.

How the values were obtained:
Test in all cases: NCI-60 one-dose screen, 48 h (100 = growth as untreated, 0 = no growth, -100 = all killed)
Conditions in all cases: 10 µM unless noted
[1] = system: MOLT-4 leukemia
[2] = system: SR leukemia
[3] = system: OVCAR-8 ovarian
[4] = system: OVCAR-5 ovarian
[5] = system: OVCAR-4 ovarian
[6] = system: SK-OV-3 ovarian
[7] = system: IGROV1 ovarian
[8] = system: OVCAR-3 ovarian
[9] = system: HS 578T breast
[10] = system: NCI/ADR-RES ovarian
[11] = system: BT-549 breast
[12] = system: MDA-MB-435 melanoma
[13] = system: MCF7 breast
[14] = system: HCT-116 colon
[15] = system: HCC-2998 colon
[16] = system: KM12 colon
[17] = system: T-47D breast
[18] = system: SW-620 colon
[19] = system: RPMI-8226 leukemia

Structure (SMILES): CCC(=O)C(CC(C)[N+](C)(C)C)(c1ccccc1)c1ccccc1 (configuration not stated)
- growth [1]: 104%
- growth [2]: 101%
- growth [3]: 99.8%
- growth [4]: 96.8%
- growth [5]: 110%
- growth [6]: 96.6%
- growth [7]: 101%
- growth [8]: 70.6%
- growth [9]: 107%
- growth [10]: 102%
- growth [11]: 67.5%
- growth [12]: 104%
- growth [13]: 90.7%
- growth [14]: 93.6%
- growth [15]: 102%
- growth [16]: 107%

Structure (SMILES): O=C1CCCCC1CN1CCCCC1 (configuration not stated)
- growth [1]: 116%
- growth [2]: 123%
- growth [3]: 110%
- growth [4]: 97.1%
- growth [5]: 119%
- growth [6]: 97.9%
- growth [7]: 93.9%
- growth [8]: 100%
- growth [9]: 107%
- growth [10]: 101%
- growth [17]: 83.2%
- growth [11]: 117%
- growth [12]: 109%
- growth [18]: 101%
- growth [13]: 90.9%
- growth [14]: 101%
- growth [16]: 98.1%

Structure (SMILES): CC[C@H](C)[C@H](NC(=O)[C@H]1CCCCN1C)C(=O)N(C)[C@H](C[C@@H](OC(C)=O)c1nc(C(=O)N[C@@H](Cc2ccccc2)C[C@H](C)C(=O)O)cs1)C(C)C
- growth [1]: 12.8%
- growth [2]: 2.65% (active)
- growth [3]: 21%
- growth [4]: 57.7%
- growth [5]: 52.6%
- growth [6]: 12.3%
- growth [7]: 30.2%
- growth [8]: -4.44% (active)
- growth [9]: 25.3%
- growth [10]: 12.2%
- growth [17]: 70.5%
- growth [11]: -37.2% (active)
- growth [12]: -10.9% (active)
- growth [18]: 35.2%
- growth [13]: 14.6%
- growth [14]: 5.71% (active)
- growth [15]: 13.7%
- growth [16]: 0.294% (active)

Structure (SMILES): CCCN1C(=O)NC(=O)C(CC)(N2C(=O)c3c(F)c(F)c(F)c(F)c3C2=O)C1=O (configuration not stated)
- growth [1]: -79.6% (active)
- growth [2]: -76.5% (active)
- growth [3]: -56.7% (active)
- growth [4]: -88.1% (active)
- growth [5]: -43.1% (active)
- growth [6]: -25.4% (active)
- growth [7]: -77.9% (active)
- growth [8]: -96.4% (active)
- growth [9]: -24.6% (active)
- growth [10]: -28.5% (active)
- growth [17]: -52.3% (active)
- growth [11]: -78.8% (active)
- growth [12]: -60.3% (active)
- growth [18]: -92.9% (active)
- growth [13]: -76.5% (active)
- growth [14]: -78.2% (active)
- growth [15]: -87% (active)
- growth [16]: -96.2% (active)

Structure (SMILES): CC1=C(C)C(=O)O[C@@H]([C@](C)(O)[C@]2(O)CC[C@@]3(O)[C@@H]4C[C@H]5O[C@]56CC=CC(=O)[C@]6(C)[C@H]4CC[C@]23C)C1
- growth [1]: -12.7% (active)
- growth [2]: -23.5% (active)
- growth [3]: -7.94% (active)
- growth [4]: 21.7%
- growth [5]: 7.99% (active)
- growth [6]: -19% (active)
- growth [7]: -36.7% (active)
- growth [8]: -59.6% (active)
- growth [9]: 9.59% (active)
- growth [10]: 42.6%
- growth [17]: 0.829% (active)
- growth [11]: -24.4% (active)
- growth [12]: 3.13% (active)
- growth [18]: -37% (active)
- growth [13]: -16.3% (active)
- growth [14]: -4.21% (active)
- growth [15]: -69.8% (active)
- growth [16]: -24.2% (active)

Structure (SMILES): Cc1ccc(S(=O)(=O)n2cc([C@@]3(O)C[C@H](CSC#N)OC3=O)c3ccccc32)cc1
- growth [1]: 7.16% (active)
- growth [2]: 49%
- growth [3]: 83.2%
- growth [4]: 83.9%
- growth [5]: 75.7%
- growth [6]: 99.6%
- growth [7]: 71.6%
- growth [9]: 44.4%
- growth [10]: 82.2%
- growth [17]: 62.8%
- growth [11]: 70.9%
- growth [12]: 63.3%
- growth [18]: 36.1%
- growth [13]: 23.6%
- growth [14]: 45.6%
- growth [15]: 25.1%
- growth [16]: 68.7%

Structure (SMILES): O=P(O)(Nc1ccccc1)Nc1ccccc1
- growth [1]: 43.6%
- growth [2]: 104%
- growth [3]: 103%
- growth [4]: 90.1%
- growth [5]: 99.9%
- growth [6]: 110%
- growth [7]: 90.6%
- growth [8]: 94.4%
- growth [9]: 94.5%
- growth [10]: 76.9%
- growth [17]: 97%
- growth [11]: 100%
- growth [12]: 88.5%
- growth [18]: 86.2%
- growth [13]: 97.3%
- growth [14]: 89.1%
- growth [16]: 95.9%

Structure (SMILES): Cc1ccc(P(=O)(O)O)cc1
- growth [1]: 116%
- growth [2]: 97.9%
- growth [3]: 110%
- growth [4]: 114%
- growth [6]: 128%
- growth [7]: 111%
- growth [8]: 118%
- growth [9]: 97.7%
- growth [10]: 106%
- growth [17]: 98.8%
- growth [11]: 122%
- growth [12]: 107%
- growth [18]: 105%
- growth [13]: 98.6%
- growth [14]: 104%
- growth [15]: 103%
- growth [16]: 104%

Structure (SMILES): C[C@]12CCc3sc(Nc4ccc(O)cc4)nc3C1=CC[C@@H]1[C@@H]2CC[C@]2(C)C(=O)CC[C@@H]12
- growth [1]: 11%
- growth [2]: 9.6% (active)
- growth [3]: 35.9%
- growth [4]: 117%
- growth [5]: 57.1%
- growth [6]: 108%
- growth [7]: 13.1%
- growth [8]: -31.7% (active)
- growth [9]: 53.6%
- growth [10]: 68.6%
- growth [17]: 10.6%
- growth [11]: 45.6%
- growth [12]: 35.3%
- growth [18]: -32.2% (active)
- growth [13]: 3.11% (active)
- growth [14]: -72.4% (active)
- growth [15]: 97.7%
- growth [16]: 46.7%

Structure (SMILES): CC1(C)N(Nc2ccccc2)C(=O)C2CCCN21 (configuration not stated)
- growth [1]: 15.1%
- growth [2]: 14.2%
- growth [3]: 87%
- growth [4]: 75.1%
- growth [5]: 70.8%
- growth [6]: 85.1%
- growth [7]: 72.7%
- growth [8]: 0.57% (active)
- growth [9]: 85.9%
- growth [10]: 85.9%
- growth [17]: 56.8%
- growth [11]: 13.6%
- growth [12]: 12.5%
- growth [18]: 62.5%
- growth [13]: 80.1%
- growth [14]: 12.1%
- growth [16]: 15.7%

Structure (SMILES): O=[N+]([O-])c1ccc(CI)cc1
- growth [1]: 14.7%
- growth [2]: 34.4%
- growth [3]: 84.4%
- growth [4]: 96.8%
- growth [5]: 102%
- growth [6]: 116%
- growth [7]: 115%
- growth [9]: 111%
- growth [10]: 70.9%
- growth [17]: 73.3%
- growth [11]: 98.6%
- growth [12]: 90.4%
- growth [18]: 26.4%
- growth [13]: 21.7%
- growth [14]: 1.59% (active)
- growth [16]: 106%

Structure (SMILES): CC1(C)C=Cc2c(ccc3c2[N+]([O-])=C2C3=C[C@@]34NC(=O)[C@]5(CCCN5C3=O)C[C@@H]4C2(C)C)O1
- growth [1]: 28.7%
- growth [2]: 15.4%
- growth [3]: 42.7%
- growth [4]: 56.6%
- growth [5]: 43.5%
- growth [6]: 85.5%
- growth [7]: 55.6%
- growth [8]: 25%
- growth [9]: 90.8%
- growth [10]: 54.6%
- growth [17]: 53.2%
- growth [11]: 39.8%
- growth [12]: 47.3%
- growth [18]: 12.9%
- growth [13]: 17.9%
- growth [15]: 78.1%
- growth [16]: 47.5%

Structure (SMILES): O=C(O)C(Br)CBr (configuration not stated)
- growth [1]: 87.7%
- growth [2]: 99%
- growth [3]: 92.9%
- growth [4]: 117%
- growth [5]: 97.1%
- growth [6]: 101%
- growth [7]: 104%
- growth [8]: 106%
- growth [9]: 111%
- growth [10]: 101%
- growth [17]: 89.6%
- growth [11]: 100%
- growth [12]: 103%
- growth [18]: 105%
- growth [13]: 87.9%
- growth [16]: 104%

Structure (SMILES): C[Se]/C=C1/C(=O)N(c2c(Cl)cccc2Cl)c2ccccc21
- growth [1]: 10.2%
- growth [2]: 2.07% (active)
- growth [3]: -15.2% (active)
- growth [4]: 28.7%
- growth [5]: 34.3%
- growth [6]: 61.5%
- growth [7]: 44.7%
- growth [8]: 20.3%
- growth [9]: 13%
- growth [10]: 9.06% (active)
- growth [17]: 65.8%
- growth [11]: -35.6% (active)
- growth [12]: -30.3% (active)
- growth [13]: 17.3%
- growth [15]: 77.2%
- growth [16]: 72%

Structure (SMILES): CCCC[C@H]1C(=O)O[C@H](C)[C@H](NC(=O)c2cccc(NC=O)c2O)C(=O)O[C@@H](C)[C@@H]1OC(=O)CC(C)C
- growth [1]: 31.1%
- growth [2]: 49.4%
- growth [19]: 18.2%
- growth [4]: -27.7% (active)
- growth [5]: 40.9%
- growth [6]: 68%
- growth [7]: 55.6%
- growth [8]: 43.4%
- growth [9]: -18.5% (active)
- growth [10]: 1.1% (active)
- growth [17]: 27.9%
- growth [11]: 140%
- growth [12]: 39%
- growth [18]: 59%
- growth [13]: 38.3%
- growth [14]: 20.8%
- growth [15]: 56.6%
- growth [16]: 41.9%

Structure (SMILES): COC(=O)C1=CCCN(C)C1
- growth [1]: 105% and 97.6%
- growth [2]: 99.7% and 110%
- growth [3]: 105%
- growth [4]: 94.9%
- growth [6]: 111% and 110%
- growth [7]: 102% and 145%
- growth [8]: 120% and 118%
- growth [9]: 104% and 117%
- growth [10]: 107% and 115%
- growth [17]: 101% and 113%
- growth [11]: 97.7%
- growth [12]: 98.9% and 96.1%
- growth [13]: 96.1% and 101%
- growth [14]: 102% and 108%
- growth [15]: 102% and 124%
- growth [16]: 117% and 109%
